Data as given in ChEMBL document CHEMBL3988442, “University of Dundee, Small-Polar-MMV Screening Library” (2021).
For some of these results: Entries with a potency or affinity are not part of this list.

Assays:
Design in all cases: scale not given: direction of the effect not stated beside the values
[1] = molecular target: Protein translocase subunit SecA (Escherichia coli (strain K12)) (UniProt P10408); assay: Assay to Identify E. coli SecA ATPase Inhibitors; type: functional; conditions: 30 µM
[2] = molecular target: T1, Ubiquitin-activating enzyme e1, putative (Leishmania donovani (strain BPK282A1)) (UniProt E9BSI1); assay: Leishmania donovani Ubiquitin Activating Enzyme (LdE1); type: functional; conditions: 30 µM
T1 sequence (whole entry): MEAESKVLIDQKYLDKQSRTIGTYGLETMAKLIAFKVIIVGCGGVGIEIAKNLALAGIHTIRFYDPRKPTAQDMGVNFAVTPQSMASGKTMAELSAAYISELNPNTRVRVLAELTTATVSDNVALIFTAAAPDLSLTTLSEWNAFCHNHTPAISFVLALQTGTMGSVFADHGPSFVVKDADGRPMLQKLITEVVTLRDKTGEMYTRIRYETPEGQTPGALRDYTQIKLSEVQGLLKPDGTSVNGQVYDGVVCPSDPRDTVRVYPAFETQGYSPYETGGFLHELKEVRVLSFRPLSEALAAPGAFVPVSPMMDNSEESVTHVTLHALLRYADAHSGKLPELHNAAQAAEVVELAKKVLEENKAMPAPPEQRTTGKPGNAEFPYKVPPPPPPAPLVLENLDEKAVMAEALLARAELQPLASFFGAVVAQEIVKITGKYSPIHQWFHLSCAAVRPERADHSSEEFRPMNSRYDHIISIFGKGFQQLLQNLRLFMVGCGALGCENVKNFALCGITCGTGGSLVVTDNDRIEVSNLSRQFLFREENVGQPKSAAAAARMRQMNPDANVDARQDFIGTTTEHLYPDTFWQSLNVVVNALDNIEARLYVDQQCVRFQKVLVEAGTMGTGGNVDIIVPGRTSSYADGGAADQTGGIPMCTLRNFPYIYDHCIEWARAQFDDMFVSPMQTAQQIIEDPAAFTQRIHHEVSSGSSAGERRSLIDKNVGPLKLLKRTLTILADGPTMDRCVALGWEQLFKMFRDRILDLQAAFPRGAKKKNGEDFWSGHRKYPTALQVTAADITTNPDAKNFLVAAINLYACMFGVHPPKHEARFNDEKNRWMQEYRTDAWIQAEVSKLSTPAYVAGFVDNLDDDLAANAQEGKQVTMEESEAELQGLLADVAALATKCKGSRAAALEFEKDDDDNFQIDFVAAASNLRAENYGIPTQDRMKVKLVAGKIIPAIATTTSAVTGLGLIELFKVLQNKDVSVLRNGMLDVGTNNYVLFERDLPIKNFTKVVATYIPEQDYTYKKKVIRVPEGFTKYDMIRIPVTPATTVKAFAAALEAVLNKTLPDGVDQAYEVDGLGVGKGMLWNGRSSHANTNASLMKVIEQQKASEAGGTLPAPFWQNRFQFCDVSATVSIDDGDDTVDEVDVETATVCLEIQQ

[3] = molecular target: T2, Aspartate--tRNA(Asp/Asn) ligase (Mycobacterium tuberculosis (strain ATCC 25618 / H37Rv)) (UniProt P9WFW3); assay: Assay for Asp RNA synthetase-1 from Mycobacterium tuberculosis; type: functional; conditions: 30 µM; note: in the data most compounds retested in dose-response had high values
T2 sequence (whole entry): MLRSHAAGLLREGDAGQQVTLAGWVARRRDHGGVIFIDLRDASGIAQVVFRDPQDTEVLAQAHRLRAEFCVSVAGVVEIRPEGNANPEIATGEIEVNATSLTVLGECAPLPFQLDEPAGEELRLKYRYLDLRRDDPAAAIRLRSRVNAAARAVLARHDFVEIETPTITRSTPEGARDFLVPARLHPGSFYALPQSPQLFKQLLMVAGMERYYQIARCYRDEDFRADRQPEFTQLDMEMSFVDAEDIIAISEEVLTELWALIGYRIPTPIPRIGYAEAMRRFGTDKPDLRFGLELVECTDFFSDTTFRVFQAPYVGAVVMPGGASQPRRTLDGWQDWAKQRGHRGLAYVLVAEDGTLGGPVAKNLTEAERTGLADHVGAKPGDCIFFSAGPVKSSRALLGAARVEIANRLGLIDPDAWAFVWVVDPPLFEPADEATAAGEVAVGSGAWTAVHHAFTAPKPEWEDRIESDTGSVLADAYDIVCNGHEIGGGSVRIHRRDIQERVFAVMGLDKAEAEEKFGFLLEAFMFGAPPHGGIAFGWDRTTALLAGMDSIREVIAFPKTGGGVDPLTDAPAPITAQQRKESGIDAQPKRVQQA

[4] = molecular target: AMP-activated protein kinase, AMPK (Homo sapiens) (UniProt P54646+O43741+P54619+Q9UGJ0+Q9Y478+Q13131+Q9UGI9); assay: AMP-dependent Kinase enzyme assay. An in vitro enzyme assay that detects ADP turnover that is directly proportional to AMPK activity. This uses naive AMPK that is activated during the assay with MK-8722; type: functional; conditions: 30 µM
[5] = molecular target: Sialic acid-binding Ig-like lectin 9 (Homo sapiens) (UniProt Q9Y336); assay: Hs-Siglec9 ALPHAscreen SOP 20170721; conditions: 10 µM
[6] = system: Trypanosoma cruzi; assay: Trypanosoma cruzi phosphomannomutase and mannose-1-phosphate guanylyltransferase assay; type: functional; conditions: 10 µM
[7] = molecular target: T3, Arginase-2, mitochondrial (Homo sapiens) (UniProt P78540); assay: in vitro enzyme assay to detect the production of urea directly proportional to the activity of Arginase II; type: functional; conditions: 33.3 µM; note: in the data most compounds retested in dose-response had high values
T3 sequence (whole entry): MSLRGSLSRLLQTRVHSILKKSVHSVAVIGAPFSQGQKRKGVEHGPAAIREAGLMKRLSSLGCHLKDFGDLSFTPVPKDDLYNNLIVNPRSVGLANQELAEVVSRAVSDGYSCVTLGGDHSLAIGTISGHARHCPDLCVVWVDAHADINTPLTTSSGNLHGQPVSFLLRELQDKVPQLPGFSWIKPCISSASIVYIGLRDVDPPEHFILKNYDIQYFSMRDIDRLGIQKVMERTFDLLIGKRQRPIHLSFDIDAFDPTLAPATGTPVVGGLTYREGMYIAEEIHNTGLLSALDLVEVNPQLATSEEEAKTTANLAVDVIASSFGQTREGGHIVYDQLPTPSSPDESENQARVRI

[8] = molecular target: T4, Proteasome subunit beta (Trypanosoma cruzi) (UniProt O96673); assay: Trypanosoma cruzi proteasome chymotrypsin-like activity (TcProtChymo) assay.; note: in the data most compounds retested in dose-response had high values; type: functional; conditions: 9.37 µM
T4 sequence (whole entry): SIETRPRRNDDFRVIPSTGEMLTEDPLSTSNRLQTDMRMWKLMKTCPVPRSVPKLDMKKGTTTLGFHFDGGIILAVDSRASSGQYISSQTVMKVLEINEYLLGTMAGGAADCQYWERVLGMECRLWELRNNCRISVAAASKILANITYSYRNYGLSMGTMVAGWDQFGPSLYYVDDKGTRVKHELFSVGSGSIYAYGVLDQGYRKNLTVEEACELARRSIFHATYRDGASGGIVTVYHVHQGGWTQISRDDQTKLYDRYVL

[9] = organism: Homo sapiens; assay: To identify inhibition of the IFN signalling (Jak-Stat) pathway via expression of an eGFP reporter gene under the control of an IFN-stimulated response element (ISRE) containing MxA promoter.; type: functional; conditions: 30 µM
[10] = molecular target: Shiga toxin 2 (Escherichia coli O157:H7) (UniProt P09385+P09386); assay: E. coli 0.157:H7 Shiga Toxin SOP - stx2 screening assay; type: functional; conditions: 30 µM
[11] = molecular target: T5, Tyrosyl-tRNA synthetase, putative (Trypanosoma cruzi (strain CL Brener)) (UniProt Q4DSP6); assay: Trypanosoma cruzi tyrosyl tRNA synthetase (TcYRS) _High Tyrosine SOP; type: functional; conditions: 30 µM; note: in the data most compounds retested in dose-response had high values
T5 sequence (whole entry): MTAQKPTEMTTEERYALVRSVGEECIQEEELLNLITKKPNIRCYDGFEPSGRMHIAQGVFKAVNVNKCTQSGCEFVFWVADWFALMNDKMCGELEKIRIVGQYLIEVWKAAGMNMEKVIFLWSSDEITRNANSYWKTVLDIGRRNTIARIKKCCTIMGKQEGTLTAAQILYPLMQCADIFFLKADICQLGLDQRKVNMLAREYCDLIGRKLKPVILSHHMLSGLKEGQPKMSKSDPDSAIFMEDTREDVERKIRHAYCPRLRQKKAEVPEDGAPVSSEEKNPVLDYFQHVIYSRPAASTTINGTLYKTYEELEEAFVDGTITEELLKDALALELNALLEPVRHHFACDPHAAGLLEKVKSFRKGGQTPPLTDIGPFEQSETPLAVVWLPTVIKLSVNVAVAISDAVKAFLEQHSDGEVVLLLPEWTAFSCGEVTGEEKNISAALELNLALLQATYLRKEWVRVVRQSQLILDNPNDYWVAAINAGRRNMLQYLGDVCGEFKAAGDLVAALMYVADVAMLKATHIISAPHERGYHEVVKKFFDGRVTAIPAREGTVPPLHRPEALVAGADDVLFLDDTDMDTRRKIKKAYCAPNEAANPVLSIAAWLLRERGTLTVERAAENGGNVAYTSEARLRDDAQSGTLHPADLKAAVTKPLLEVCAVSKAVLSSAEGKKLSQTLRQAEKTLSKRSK

[12] = molecular target: T5, Tyrosyl-tRNA synthetase, putative (Trypanosoma cruzi (strain CL Brener)); assay: Trypanosoma cruzi tyrosyl tRNA synthetase (TcYRS) SOP; type: functional; conditions: 30 µM
[13] = molecular target: Chromo domain-containing protein 1 (Saccharomyces cerevisiae (strain ATCC 204508 / S288c) (Baker's yeast)) (UniProt P32657); assay: ScCHD-1 Enzyme Inhibition Assay; type: functional; conditions: 30 µM; note: in the data most compounds retested in dose-response had high values
Sequence of Chromo domain-containing protein 1 (Saccharomyces cerevisiae (strain ATCC 204508 / S288c) (Baker's yeast)) (P32657 whole entry, the tested form may be a part): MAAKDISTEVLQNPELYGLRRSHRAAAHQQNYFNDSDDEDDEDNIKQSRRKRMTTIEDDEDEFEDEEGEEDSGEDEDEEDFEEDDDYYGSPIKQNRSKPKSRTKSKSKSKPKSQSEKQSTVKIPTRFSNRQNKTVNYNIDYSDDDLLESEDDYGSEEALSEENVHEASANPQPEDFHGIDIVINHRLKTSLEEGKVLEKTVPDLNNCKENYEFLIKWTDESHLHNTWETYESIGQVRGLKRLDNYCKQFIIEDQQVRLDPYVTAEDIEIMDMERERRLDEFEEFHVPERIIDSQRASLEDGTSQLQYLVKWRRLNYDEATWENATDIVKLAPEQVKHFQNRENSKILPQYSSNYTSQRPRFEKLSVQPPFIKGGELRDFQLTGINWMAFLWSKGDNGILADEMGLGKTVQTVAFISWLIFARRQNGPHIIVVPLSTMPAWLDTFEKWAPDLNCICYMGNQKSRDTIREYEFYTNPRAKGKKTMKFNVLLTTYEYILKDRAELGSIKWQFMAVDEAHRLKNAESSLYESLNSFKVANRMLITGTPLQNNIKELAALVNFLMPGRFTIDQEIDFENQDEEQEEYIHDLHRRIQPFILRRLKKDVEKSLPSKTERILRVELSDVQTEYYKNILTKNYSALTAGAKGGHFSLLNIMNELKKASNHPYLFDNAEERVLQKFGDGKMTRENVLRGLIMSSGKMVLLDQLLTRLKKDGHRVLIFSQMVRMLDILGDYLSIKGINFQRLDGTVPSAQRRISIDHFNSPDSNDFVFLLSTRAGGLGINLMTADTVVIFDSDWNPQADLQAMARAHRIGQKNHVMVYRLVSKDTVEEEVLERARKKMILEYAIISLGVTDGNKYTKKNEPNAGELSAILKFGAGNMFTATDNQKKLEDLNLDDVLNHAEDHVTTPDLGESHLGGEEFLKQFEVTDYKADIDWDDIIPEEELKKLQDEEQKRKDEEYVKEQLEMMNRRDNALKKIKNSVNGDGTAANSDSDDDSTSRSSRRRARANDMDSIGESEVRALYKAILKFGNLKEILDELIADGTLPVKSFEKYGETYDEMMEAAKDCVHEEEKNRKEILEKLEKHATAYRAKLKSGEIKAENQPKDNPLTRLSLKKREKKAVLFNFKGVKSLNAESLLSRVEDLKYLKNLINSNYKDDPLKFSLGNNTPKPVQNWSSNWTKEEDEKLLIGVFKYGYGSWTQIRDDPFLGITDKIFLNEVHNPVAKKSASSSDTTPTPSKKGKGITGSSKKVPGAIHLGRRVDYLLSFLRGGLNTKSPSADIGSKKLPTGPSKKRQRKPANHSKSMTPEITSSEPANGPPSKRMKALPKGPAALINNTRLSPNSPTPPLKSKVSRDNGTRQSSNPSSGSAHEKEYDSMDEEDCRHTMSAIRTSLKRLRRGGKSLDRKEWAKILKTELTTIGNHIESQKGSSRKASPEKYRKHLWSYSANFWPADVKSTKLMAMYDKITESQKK

Sequence of Sialic acid-binding Ig-like lectin 9 (Homo sapiens) (Q9Y336 whole entry): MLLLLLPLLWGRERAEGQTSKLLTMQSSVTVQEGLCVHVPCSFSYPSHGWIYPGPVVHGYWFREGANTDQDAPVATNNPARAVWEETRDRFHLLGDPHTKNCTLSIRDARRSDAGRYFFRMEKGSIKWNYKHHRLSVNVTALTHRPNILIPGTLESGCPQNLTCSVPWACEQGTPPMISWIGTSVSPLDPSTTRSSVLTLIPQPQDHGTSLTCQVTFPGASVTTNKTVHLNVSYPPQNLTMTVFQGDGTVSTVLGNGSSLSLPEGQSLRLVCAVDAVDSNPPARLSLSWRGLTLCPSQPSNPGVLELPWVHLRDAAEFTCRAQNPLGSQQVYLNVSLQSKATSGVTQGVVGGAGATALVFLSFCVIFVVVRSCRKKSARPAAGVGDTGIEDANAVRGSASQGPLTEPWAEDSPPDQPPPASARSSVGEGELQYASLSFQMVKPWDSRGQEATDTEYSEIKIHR
Sequence of Protein translocase subunit SecA (Escherichia coli (strain K12)) (P10408 whole entry): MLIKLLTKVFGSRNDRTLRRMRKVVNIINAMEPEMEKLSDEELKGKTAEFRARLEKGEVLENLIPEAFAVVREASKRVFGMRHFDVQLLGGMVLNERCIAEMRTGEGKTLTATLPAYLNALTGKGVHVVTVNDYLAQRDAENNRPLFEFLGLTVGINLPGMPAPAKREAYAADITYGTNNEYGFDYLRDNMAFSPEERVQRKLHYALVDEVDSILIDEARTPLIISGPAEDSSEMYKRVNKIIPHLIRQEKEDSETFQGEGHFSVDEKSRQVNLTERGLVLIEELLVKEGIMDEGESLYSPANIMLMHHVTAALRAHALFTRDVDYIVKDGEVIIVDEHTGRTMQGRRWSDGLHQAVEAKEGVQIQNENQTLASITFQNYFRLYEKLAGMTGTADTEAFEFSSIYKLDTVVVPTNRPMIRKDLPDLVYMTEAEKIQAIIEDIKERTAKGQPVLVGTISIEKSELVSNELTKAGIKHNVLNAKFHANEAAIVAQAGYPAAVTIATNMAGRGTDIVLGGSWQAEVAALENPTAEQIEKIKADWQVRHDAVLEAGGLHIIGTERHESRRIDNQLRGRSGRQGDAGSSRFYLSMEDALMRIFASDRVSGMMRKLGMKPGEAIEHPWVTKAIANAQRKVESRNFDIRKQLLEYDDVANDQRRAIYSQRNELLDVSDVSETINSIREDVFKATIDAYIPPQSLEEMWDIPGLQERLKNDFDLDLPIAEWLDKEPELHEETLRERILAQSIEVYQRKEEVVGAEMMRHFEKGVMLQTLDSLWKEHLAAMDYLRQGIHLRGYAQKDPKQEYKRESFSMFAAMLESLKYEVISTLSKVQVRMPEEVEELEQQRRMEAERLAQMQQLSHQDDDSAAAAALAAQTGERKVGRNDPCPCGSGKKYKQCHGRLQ

Row | Compound | Percent Effect [1] [%] | Percent Effect [2] [%] | Percent Effect [3] [%] | Percent Effect [4] [%] | Percent Effect [5] [%] | Percent Effect [6] [%] | Percent Effect [7] [%] | Percent Effect [8] [%] | Percent Effect [9] [%] | Percent Effect [10] [%] | Percent Effect [11] [%] | Percent Effect [12] [%] | Percent Effect [13] [%]
1 | NC(=O)N1C[C@H]2CN(Cc3nccs3)C[C@H]2C1 | 0.982 | 10.8 | 2.58 | 9.05 | -13 | -3.62 | 1.59 | 16.6 | 5.62 | -3.75 | 3.24 | 12.8 | -3.89
2 | Cn1ccnc1CN1CCC2(CC(=O)N(c3cncnc3)C2)C1 (stereo not given) | -1.68 | 2.7 | -3.41 | 10 | 1.79 | -2.64 | 2.23 | 21.2 | 2.89 | 0.165 | 2.16 | 12.8 | 1.86
3 | Cc1oc(-c2ccco2)nc1CC(=O)N1CCN(C2CCC2)CC1 | -7.4 | 7.79 | -0.115 | -1.25 | 1.16 | 1.08 | 4 | 12.8 | 2.52 | 24.8 | 0 | 7.06 | -19
4 | Cc1cc(CN2CC[C@H]3C[C@H](c4nccs4)O[C@@H]3C2)no1 | 2.63 | -2.7 | -1.08 | 5.99 | 4.06 | -1.47 | 0.319 | 12.9 | -4.4 | 3.88 | 0 | 0 | 7.66
5 | Cc1cccc(CN2C[C@@H]3CCCO[C@@H]3[C@H](NS(C)(=O)=O)C2)n1 | -4.89 | 21.3 | 4.75 | -6.76 | -3.19 | 5.99 | -50.4 | 11.1 | -3.89 | -20.3 | 7.29 | 25 | -7.06
6 | CN(C)c1nccc(N2CCO[C@H]3CN(Cc4ccsc4)C[C@H]32)n1 | -0.682 | 8.22 | -1.5 | 2.33 | 8.35 | 1.59 | -0.399 | 19.9 | 2.38 | -97.8 | 8.33 | 13.6 | -5.92
7 | CCc1nnc(C(C)N2CCCN(C(=O)Oc3ccccc3)CC2)o1 (stereo not given) | -1.28 | 15.8 | -3.35 | 0.0863 | -6.34 | -6.72 | -3.55 | 12.6 | 3.97 | -15.6 | 2.13 | 5.2 | -5.08
8 | CCN(Cc1cccnc1)CC1CCCO1 (stereo not given) | -3.64 | 0 | 6.87 | -3.71 | -1.05 | -5.88 | -6.82 | 1.77 | 3.09 | -16.3 | 2.15 | 2.5 | -3.4
9 | Cc1n[nH]c2c1C(c1cnn(C)c1)SCC(=O)N2 (stereo not given) | -5.19 | 1.33 | -2.64 | 11.3 | 3.08 | -2.16 | -11.4 | 11.8 | 6.26 | -3.86 | 3.17 | 12.8 | -9.44
10 | O=C1OCCC1N1CCN(C(=O)Cc2c[nH]c3ccccc23)CC1 (stereo not given) | -0.412 | 18.9 | 6.13 | -14.5 | -1.41 | 3.49 | -9.62 | 15.7 | 9.19 | 15.5 | 12.3 | 23.5 | -11.1
